GAA inhib – blocks human lysosomal alpha-glucosidase | purified human GAA, 4-MU-alpha-glucoside fluorescence | AID 1466 | actives 0.005% (n = 200,000) | Potency, µM (highest dose often 76.9 µM), without a hit: at the highest dose activity change, negative = inhibition, most hits filed as inhibitors | P10253; active means well fitted curve in the direction sought with a large enough effect; inconclusive means small, poorly fitted or top-dose-only effect, or another doubt; inactive means no such curve, though single readings can be large; an effect the other way counts as inactive or inconclusive;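 further: potency means the concentration at half of the fitted maximal effect; plate controls were uninhibited enzyme wells for no effect and no-enzyme background for full effect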
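Activity normalized between no-enzyme (basal) and enzyme-only wells. Conditions: 4 nM human enzyme, 400 uM fluorogenic substrate, citrate/phosphate pH 5.0 with Tween-20, 20 min room temperature, compounds up to 77 uM.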
GAA glycogen mod – inhibitors or activators of human alpha-glucosidase glycogen cleavage | P10253 | recombinant GAA, glycogen substrate, Amplex Red glucose oxidase fluorescence | Potency, µM (highest dose often 76.4 µM), inactives show at the top dose activity change, negative = inhibition, usual class: inhibitors | actives 0.38% (n = 300,000) | AID 2100; active means well fitted curve in the direction sought with a large enough effect; inconclusive means small, poorly fitted or top-dose-only effect, or another doubt; inactive means no such curve, though single readings can be large; an effect the other way counts as inactive or inconclusive;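 further: potency means the concentration at half of the fitted maximal effect; 0% = full enzyme reaction and -100% = no-enzyme basal signal; the screen sought inhibitors and activators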
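qHTS, 1536-well; enzyme 4 nM final; cpd up to 77 uM; substrate bovine liver glycogen 30 ug; 50 mM citrate/phosphate pH 5.0, 0.01% Tween-20; 37 C, 40 min; Amplex Red detection 45 min RT; Hill fit → AC50.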
FBPA coupling cs – inhibits coupling enzyme system, counter-screen for aldolase hits; coupling enzyme system counterscreen, AmpLite Red fluorescence; activity change, negative = inhibition, % at 58.2 µM, hits read low; actives 0.67% (n = 290,000); AID 2472; in the data active means activity change below about -30%; further: on the % scale 0 is the no-effect control and ±100 the full control effect
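Coupling enzymes only (glyceraldehyde-3-phosphate) + compound, at 57.5 uM final, 10 min RT; add substrate/coupling/AmpLite Red mix, 20 min RT; fluorescence ex 525/em 598 nm. Actives flag coupling-system interference.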
aGlu spleen mod – lysosomal alpha-glucosidase (human) modulation | actives 0.006% (n = 240,000) | Potency, µM (doses to about 79.9 µM), without a hit: top-dose activity change, negative = inhibition, actives largely listed as inhibitors | P10253 | AID 2112 | human spleen homogenate, 4-MU-alpha-glucoside fluorescence; active means well fitted curve in the direction sought with a large enough effect; inconclusive means small, poorly fitted or top-dose-only effect, or another doubt; inactive means no such curve, though single readings can be large; an effect the other way counts as inactive or inconclusive;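 further: potency means the concentration at half of the fitted maximal effect; 0% = enzyme with vehicle and -100% = no enzyme basal signal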
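Enzyme source: human spleen homogenate, 1 ug/well. Buffer 50 mM citric acid/K phosphate pH 5.0, 0.01% Tween-20. 4-MU-alpha-glucoside 1 mM; 37 C x 40 min; NaOH/glycine stop; fluorescence.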
B2AR arrestin – recruits beta-arrestin to the human beta2-adrenergic receptor | Potency, µM (series often up to 46.1 µM), without a hit: at the top dose activation, hits mostly activators | actives 0.02% (n = 330,000) | P07550 | AID 492947 | beta-arrestin recruitment to beta2AR, cell-based reporter; active means well fitted curve in the direction sought with a large enough effect; inconclusive means small, poorly fitted or top-dose-only effect, or another doubt; inactive means no such curve, though single readings can be large; an effect the other way counts as inactive or inconclusive;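 further: potency means the concentration at half of the fitted maximal effect; 0% = DMSO controls and full agonism = EC100 isoproterenol or metaproterenol; nearly all actives have a fitted effect of over 65% in size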
CASP1 redox cat – counter-screen for redox active human caspase-1 inhibitors with catalase. shares compounds with FBPA coupling cs. caspase-1 Ac-WEHD-AFC fluorescence rate, catalase buffer. Potency, µM (highest dose often 57.5 µM), without a hit: at the top dose activity change, negative = inhibition, usual class: inhibitors. 30 tested, under 10 active. AID 888
CASP1 inh CRC – confirmation of allosteric or competitive inhibitors of human caspase-1; shares compounds with FBPA coupling cs; purified caspase-1, fluorogenic substrate cleavage; Potency, µM (series often up to 57.5 µM), for inactives: at the top dose activity change, negative = inhibition, hits mostly inhibitors; actives 20% (n = 60)
Casp7 confirm – confirmation of allosteric or competitive inhibitors of human caspase-7 | shares compounds with FBPA coupling cs | recombinant caspase-7, fluorogenic substrate cleavage | Potency, µM (top dose mostly 57.5 µM), without a hit: top-dose activity change, negative = inhibition, most hits filed as inhibitors | 60 tested, under 10 active; active means well fitted inhibition curve with a large enough effect in the main read-out, with a control signal flat, not every such curve was filed as active; inconclusive means small, poorly fitted or top-dose-only effect, or a change in a side signal; inactive means no such curve, though single readings can be large or run the other way
Target sequence (P55210 24-198 limits assumed): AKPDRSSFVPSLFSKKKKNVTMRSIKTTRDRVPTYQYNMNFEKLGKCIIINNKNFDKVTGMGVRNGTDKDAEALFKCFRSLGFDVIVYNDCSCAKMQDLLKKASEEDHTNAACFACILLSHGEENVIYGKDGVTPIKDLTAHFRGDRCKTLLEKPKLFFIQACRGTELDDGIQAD
Target sequence (P55210 207-303 limits assumed): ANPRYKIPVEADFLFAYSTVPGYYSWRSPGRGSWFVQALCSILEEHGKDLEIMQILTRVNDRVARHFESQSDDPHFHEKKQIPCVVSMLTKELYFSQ
Casp7 cysteine – counter-screen for redox active caspase-7 inhibitors: cysteine buffer; Potency, µM (series often up to 57.5 µM), without a hit: at the top dose activity change, negative = inhibition, most hits filed as inhibitors; AID 908; caspase-7 enzyme with cysteine, fluorogenic substrate, redox counterscreen; shares compounds with FBPA coupling cs; 60 tested, under 10 active
Casp7 catalase – inhibits caspase-7 in catalase buffer, redox counter-screen | shares compounds with FBPA coupling cs | Caspase-7 Ac-DEVD-AFC fluorescence rate, catalase buffer | Potency, µM (titrated, usually from 57.5 µM), for the others: at the highest dose activity, negative = inhibition, usual class: inhibitors | 30 tested, under 10 active | AID 909
CASP1 redox cys – counter-screen for redox active caspase-1 inhibitors: cysteine buffer; shares compounds with FBPA coupling cs; 60 tested, under 10 active; Potency, µM (top dose mostly 57.5 µM), for inactives: at the top dose activity change, negative = inhibition, hits mostly inhibitors; recombinant caspase-1, fluorogenic substrate, cysteine buffer
Starred values were filed as active, the others as inactive; ? = inconclusive; . = no result given. Compounds with a hit are over-represented: about 0.85% of the library has one in this group of screens. Unless noted, the call rests on the fitted dose curve; in most records, active means well fitted inhibition curve with a large enough effect in the main read-out, with a control signal flat; inconclusive means small, poorly fitted or top-dose-only effect, or a change in a side signal; inactive means no such curve, though single readings can be large or run the other way.

SMILES | GAA inhib | GAA glycogen mod | FBPA coupling cs | aGlu spleen mod | B2AR arrestin | CASP1 inh CRC | Casp7 confirm | Casp7 cysteine | CASP1 redox cys | others
COc1cc2c(cc1OC)-c1c(OC)c(OC)c(C=O)c3c1[C@H](C2)N(C)CC3 | . | . | -22 | -1% | . | ? | -17% | -4% | ?
CCn1nc(-c2ccccc2)nc2c(=O)n(C)c(=O)nc1-2 | -7% | 6% | -61* | 0% | 0% | 1µM* | 1.6µM* | -3% | -20% | CASP1 redox cat=0.79µM*;Casp7 catalase=?
CCOC(=O)C1OC1(C)c1ccccc1 (stereo not drawn) | . | . | . | 3% | . | . | . | . | .
COc1cc2c(cc1O)C[C@H]1c3c(cc(OC)c(O)c3-2)CCN1C | . | . | -12 | 13% | . | 32µM* | -68% | -4% | -5%
COc1ccc(OC)c(N2C(=O)/C(=C/c3ccco3)C(=O)NC2=S)c1 | . | 6% | 0 | . | 0% | . | . | . | .

Screening data: PubChem, National Center for Advancing Translational Sciences (NCATS)
